From PubChem BioAssay (NCI)
This is part of a sample that, as a whole, favours compounds with a hit. Of some 83,000 tested, about 20% had one in any assay.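 Method: cells in 96-well plates; compound added at one concentration; 48 h incubation; percent growth measured; values under 10 scored active.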 Activity calls are given as the source filed them.

The compounds below were run on SF-295 CNS (assay: NCI-60 one-dose screen, 48 h (100 = growth as untreated, 0 = no growth, -100 = all killed)). Settings: 10 µM unless noted.
For `Nc1c(C(=O)Nc2c(Cl)cccc2Cl)sc2nc3c(cc12)CCCC3`, the growth was 75.8% (inactive). For `COc1cc2ncnc(Nc3ccc(OCc4cccc(F)c4)c(Cl)c3)c2cc1NC(=O)C1CCCC1`, the growth was 101% (inactive). `O=C(N/N=C/c1ccccc1SSc1ccccc1/C=N/NC(=O)c1ccccc1)c1ccccc1` was tested, and the growth was 38.2% (inactive). In the case of `C[C@@H]1CCCCCCCCC[C@H](O)C(=O)C[C@@H](SC[C@@H](O)C(=O)O)C(=O)O1`, the growth was 104% (inactive). `C=C(C)[C@@H]1CC[C@]2(C)[C@H](CC=C3[C@@H]4CC(C)(C)CC[C@]4(C(=O)OC)CC[C@]32C)[C@@]1(C)CC/C(N)=N/O` was tested, and the growth was 33.6% (inactive). With `C=C(C)[C@@H]1CC[C@]2(C)[C@H](CC=C3[C@@H]4CC(C)(C)CC[C@]4(C=O)CC[C@]32C)[C@@]1(C)CCCN` the growth was 93.2% (inactive). `Cc1ccc(/C=C(\C#N)c2cc3ccccc3n2C)cc1` was tested, and the growth was 9.43% (active). For `N=C(N)c1ccc(S(N)(=O)=O)cc1`, the growth was 98.8% (inactive). With `COc1ccc(-c2cc(=O)oc3ccc(Cl)cc23)cc1F` the growth was 20.4% (inactive). `CCSc1sc(-c2ccc(C)cc2)nc1[P+](c1ccccc1)(c1ccccc1)c1ccccc1` was tested, and the growth was -11.3% (active). With `COC(=O)[C@]12CC[C@@H](C)[C@H](C)[C@@H]1C1=CC(=O)[C@@H]3[C@@]4(C)C[C@@H](O)[C@H](O)[C@@]5(C)COC(=C45)C[C@@]3(C)[C@]1(C)CC2` the growth was 61.3% (inactive). `O=S(=O)(NCCNc1cc(-c2cn(-c3ccccc3)nc2-c2cccc(O)c2)ccn1)c1ccc(Br)cc1` was tested, and the growth was 7.27% (active). For `Brc1ccc2[nH]cc(-c3nc(-c4c[nH]c5ncccc45)cs3)c2c1`, the growth was 5.5% (active). In the case of `Cn1c2c(Cl)c(Cl)ccc2c2c(C#N)c[nH]c(=O)c21`, the growth was 97.8% (inactive). In the case of `CCCCC[C@H]1C/C=C2/C(=O)C=C[C@@H]2C/C=C\CCCC(=O)O[C@@H](CCCCC)C/C=C2/C(=O)C=C[C@@H]2C/C=C\CCCC(=O)O1`, the growth was -45% (active). For `C#CCn1c(C)cc(C)c(C#N)c1=O`, the growth was 99.7% (inactive). In the case of `N#CC1C(=N)Cc2ccccc2-c2ccccc21` (configuration not stated), the growth was 49% (inactive). In the case of `Cc1cc(N2CCCCC2)nc(N(CCNc2ccnc3cc(Cl)ccc23)Cc2ccco2)n1`, the growth was 48.7% (inactive). For `C[C@@H](C(=O)O)c1ccc2c3cc(Cl)ccc3n(Cc3cc(=O)oc4ccc(Cl)cc34)c2c1`, the growth was 103% (inactive). `C=C1C(=O)O[C@H]2[C@H]1CC/C(COC(=O)NCc1cc3ccccc3[nH]1)=C\CC[C@@]1(C)O[C@@H]21` was tested, and the growth was 90.1% (inactive). In the case of `CCOC(=O)N1CCN(CCCCOc2ccc(C(C)(C)CC)cc2)CC1`, the growth was 98.4% (inactive). With `OCC(CO)(CCl)CCl` the growth was 107% (inactive). In the case of `CC(C)(C)c1nc(-c2ccc(O)c(O)c2)cs1`, the growth was 61.6% (inactive). With `Brc1ccc(Cn2nnnc2-c2ccn(-c3ccccc3)n2)cc1` the growth was 50.5% (inactive). `COC(=O)C(Cc1ccccc1)n1cc(COc2nc(Cl)nc(Nc3ccc(Cl)cc3)n2)nn1` (configuration not stated) was tested, and the growth was 101% (inactive). In the case of `COc1cccc(-c2nn(-c3ccccc3)cc2-c2ccnc(NCCNS(=O)(=O)c3ccccc3)c2)c1`, the growth was 20.6% (inactive). With `Nc1c(C(=O)Nc2cccc3ccccc23)sc2nc3c(cc12)CCCC3` the growth was 14.6% (inactive). With `Cn1cc(-c2csc(-c3cn(CCN)c4ccc(F)cc34)n2)c2cccnc21` the growth was 92.4% (inactive). With `COc1ccc(NC(=S)N/N=C/c2ccccc2SSCCC(=O)OC[C@H]2O[C@H](O)[C@H](O)[C@@H](O)[C@@H]2O)cc1` the growth was 59.1% (inactive). With `c1ccc(-c2nc(Nc3ccc(-c4nc5ccccc5[nH]4)cc3)nc(N3CCOCC3)n2)cc1` the growth was -76.4% (active). With `COc1cnc2c(c1)C(=O)c1c-2n(CCCNC2=NCCS2)c(=O)c2cc([N+](=O)[O-])ccc12` the growth was 11.7% (inactive). `Oc1ccc(CCC2CCCC(CCc3ccc(OCCF)cc3)N2)cc1` (configuration not stated) was tested, and the growth was 96.4% (inactive). `Cc1ccsc1-c1ccc2c(c1)COC2(CCCN(C)C)c1ccc(F)cc1` (configuration not stated) was tested, and the growth was 57.1% (inactive). For `COc1ccc(NC(=O)c2ccoc2COc2ccccc2)cc1`, the growth was 98.3% (inactive).

Each compound was assayed on SF-539 CNS in the same assay as above. Settings: 10 µM unless noted.
`Nc1c(C(=O)Nc2c(Cl)cccc2Cl)sc2nc3c(cc12)CCCC3` was tested, and the growth was 75.8% (inactive). For `COc1cc2ncnc(Nc3ccc(OCc4cccc(F)c4)c(Cl)c3)c2cc1NC(=O)C1CCCC1`, the growth was 96.1% (inactive). With `O=C(N/N=C/c1ccccc1SSc1ccccc1/C=N/NC(=O)c1ccccc1)c1ccccc1` the growth was 26.9% (inactive). In the case of `C[C@@H]1CCCCCCCCC[C@H](O)C(=O)C[C@@H](SC[C@@H](O)C(=O)O)C(=O)O1`, the growth was 97.8% (inactive). For `C=C(C)[C@@H]1CC[C@]2(C)[C@H](CC=C3[C@@H]4CC(C)(C)CC[C@]4(C(=O)OC)CC[C@]32C)[C@@]1(C)CC/C(N)=N/O`, the growth was 65.3% (inactive). In the case of `C=C(C)[C@@H]1CC[C@]2(C)[C@H](CC=C3[C@@H]4CC(C)(C)CC[C@]4(C=O)CC[C@]32C)[C@@]1(C)CCCN`, the growth was 89.3% (inactive). With `Cc1ccc(/C=C(\C#N)c2cc3ccccc3n2C)cc1` the growth was 8.03% (active). In the case of `N=C(N)c1ccc(S(N)(=O)=O)cc1`, the growth was 129% (inactive). In the case of `COc1ccc(-c2cc(=O)oc3ccc(Cl)cc23)cc1F`, the growth was -2.9% (active). `CCSc1sc(-c2ccc(C)cc2)nc1[P+](c1ccccc1)(c1ccccc1)c1ccccc1` was tested, and the growth was 9.93% (active). `COC(=O)[C@]12CC[C@@H](C)[C@H](C)[C@@H]1C1=CC(=O)[C@@H]3[C@@]4(C)C[C@@H](O)[C@H](O)[C@@]5(C)COC(=C45)C[C@@]3(C)[C@]1(C)CC2` was tested, and the growth was 54.1% (inactive). For `O=S(=O)(NCCNc1cc(-c2cn(-c3ccccc3)nc2-c2cccc(O)c2)ccn1)c1ccc(Br)cc1`, the growth was 46.2% (inactive). `Brc1ccc2[nH]cc(-c3nc(-c4c[nH]c5ncccc45)cs3)c2c1` was tested, and the growth was 50.9% (inactive). With `Cc1ccc(-c2ccc(Nc3ccccc3)nn2)cc1S(N)(=O)=O` the growth was 82.3% (inactive). `Cn1c2c(Cl)c(Cl)ccc2c2c(C#N)c[nH]c(=O)c21` was tested, and the growth was 84.6% (inactive). In the case of `C/C(=N/NC(N)=S)C(=O)O`, the growth was 101% (inactive). With `CCCCC[C@H]1C/C=C2/C(=O)C=C[C@@H]2C/C=C\CCCC(=O)O[C@@H](CCCCC)C/C=C2/C(=O)C=C[C@@H]2C/C=C\CCCC(=O)O1` the growth was -89.5% (active). For `C#CCn1c(C)cc(C)c(C#N)c1=O`, the growth was 97.7% (inactive). `N#CC1C(=N)Cc2ccccc2-c2ccccc21` (configuration not stated) was tested, and the growth was 63.4% (inactive). With `Cc1cc(N2CCCCC2)nc(N(CCNc2ccnc3cc(Cl)ccc23)Cc2ccco2)n1` the growth was 30.7% (inactive). In the case of `C[C@@H](C(=O)O)c1ccc2c3cc(Cl)ccc3n(Cc3cc(=O)oc4ccc(Cl)cc34)c2c1`, the growth was 102% (inactive). With `C=C1C(=O)O[C@H]2[C@H]1CC/C(COC(=O)NCc1cc3ccccc3[nH]1)=C\CC[C@@]1(C)O[C@@H]21` the growth was -46.2% (active). With `CCOC(=O)N1CCN(CCCCOc2ccc(C(C)(C)CC)cc2)CC1` the growth was 104% (inactive). For `OCC(CO)(CCl)CCl`, the growth was 102% (inactive). For `COc1ccc(-c2cc(/C=C/C(=O)c3ccc(N)cc3)[nH]n2)cc1`, the growth was 1.33% (active). `CC(C)(C)c1nc(-c2ccc(O)c(O)c2)cs1` was tested, and the growth was 57.7% (inactive). `Brc1ccc(Cn2nnnc2-c2ccn(-c3ccccc3)n2)cc1` was tested, and the growth was 80.8% (inactive). `COC(=O)C(Cc1ccccc1)n1cc(COc2nc(Cl)nc(Nc3ccc(Cl)cc3)n2)nn1` (configuration not stated) was tested, and the growth was 97.4% (inactive). In the case of `COc1cccc(-c2nn(-c3ccccc3)cc2-c2ccnc(NCCNS(=O)(=O)c3ccccc3)c2)c1`, the growth was 57.1% (inactive). With `Nc1c(C(=O)Nc2cccc3ccccc23)sc2nc3c(cc12)CCCC3` the growth was 8.91% (active). In the case of `Cn1cc(-c2csc(-c3cn(CCN)c4ccc(F)cc34)n2)c2cccnc21`, the growth was 80.1% (inactive). With `COc1ccc(NC(=S)N/N=C/c2ccccc2SSCCC(=O)OC[C@H]2O[C@H](O)[C@H](O)[C@@H](O)[C@@H]2O)cc1` the growth was 91.7% (inactive). In the case of `c1ccc(-c2nc(Nc3ccc(-c4nc5ccccc5[nH]4)cc3)nc(N3CCOCC3)n2)cc1`, the growth was -76.8% (active). With `COc1cnc2c(c1)C(=O)c1c-2n(CCCNC2=NCCS2)c(=O)c2cc([N+](=O)[O-])ccc12` the growth was -66.5% (active). `OCCNc1nc(Nc2ccc(Cl)c(Cl)c2)nc2ccccc12` was tested, and the growth was 75.1% (inactive). For `Oc1ccc(CCC2CCCC(CCc3ccc(OCCF)cc3)N2)cc1` (configuration not stated), the growth was 104% (inactive). With `Cc1ccsc1-c1ccc2c(c1)COC2(CCCN(C)C)c1ccc(F)cc1` (configuration not stated) the growth was 67% (inactive). In the case of `COc1ccc(NC(=O)c2ccoc2COc2ccccc2)cc1`, the growth was 96% (inactive).
